Data reported in PubChem BioAssay AID1159580 (chemical genetic matrix, 2015).
Out of some 5,500 compounds screened, about 2,000 (36%) were called active. About 18% were inconclusive and are not listed. No stated cut-off is given here; in the data, active means normalized growth mostly below about 0.91 (no sharp cut-off); inconclusive means no clear call, values can overlap the other calls; inactive means mostly above about 0.92. This is one part of the list.

Assay: chemical genetic growth profiling, strain panel (AID 1159580);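 further: tested at 20 µM; growth read once vehicle control cultures reached saturation at 30 °C; 1 = growth at the plate median or of vehicle wells; lower values mean less growth of the strain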
Conditions: growth OD

Measured: normalized growth

O=C(O)CCC(=O)OC[C@@H](NC(=O)C(Cl)Cl)[C@H](O)c1ccc([N+](=O)[O-])cc1
inactive: S. cerevisiae deletion strains, locus YJR043C, strain POL32, hits give low values 0.977 | S. cerevisiae deletion strains, locus YJR066W, strain TOR1, hits give low values 0.981 | S. cerevisiae deletion strains, locus YKL009W, strain mrt4, hits give low values 1 | S. cerevisiae deletion strains, locus YKL068W, hits give low values 0.962 | S. cerevisiae deletion strains, locus YKL085W, strain MDH1 (second series), hits give low values 0.99 | S. cerevisiae deletion strains, locus YKL085W, strain MDH1, hits give low values 0.99 | S. cerevisiae deletion strains, locus YKL160W, strain elf1, hits give low values 0.98 | S. cerevisiae deletion strains, locus YKL190W, strain CNB1, hits give low values 0.993 | S. cerevisiae deletion strains, locus YKR001C, strain vps1, hits give low values 0.967 | S. cerevisiae deletion strains, locus YKR026C, strain gcn3, hits give low values 0.984 | S. cerevisiae deletion strains, locus YKR091W, strain srl3, hits give low values 0.971 | S. cerevisiae deletion strains, locus YLL001W, strain dnm1, hits give low values 0.937 | S. cerevisiae deletion strains, locus YLL026W, hits give low values 0.974 | S. cerevisiae deletion strains, locus YLL041C, strain sdh2, hits give low values 0.993 | S. cerevisiae deletion strains, locus YLR027C, strain aat2, hits give low values 0.99 | S. cerevisiae deletion strains, locus YLR039C, strain RIC1, hits give low values 0.964 | S. cerevisiae deletion strains, locus YLR058C, strain SHM2, hits give low values 0.976 | S. cerevisiae deletion strains, locus YLR102C, strain apc9, hits give low values 0.977 | S. cerevisiae deletion strains, locus YLR113W, strain HOG1, hits give low values 0.973 | S. cerevisiae deletion strains, locus YLR221C, strain rsa3, hits give low values 0.918 | S. cerevisiae deletion strains, locus YLR258W, strain gsy2, hits give low values 0.984 | S. cerevisiae deletion strains, locus YLR262C, strain YPT6 (second series), hits give low values 0.966 | S. cerevisiae deletion strains, locus YLR262C, strain YPT6, hits give low values 0.866 | S. cerevisiae deletion strains, locus YLR268W, strain sec22, hits give low values 0.974 | S. cerevisiae deletion strains, locus YLR320W, strain mms22, hits give low values 0.944 | S. cerevisiae deletion strains, locus YLR330W, strain CHS5, hits give low values 0.985 | S. cerevisiae deletion strains, locus YLR342W, strain FKS1 (second series), hits give low values 1.01 | S. cerevisiae deletion strains, locus YLR342W, strain FKS1, hits give low values 0.986 | S. cerevisiae deletion strains, locus YLR357W, strain rsc2, hits give low values 1 | S. cerevisiae deletion strains, locus YLR370C, strain arc18, hits give low values 0.944 | S. cerevisiae deletion strains, locus YLR371W, strain rom2, hits give low values 0.979 | S. cerevisiae deletion strains, locus YLR384C, strain iki3, hits give low values 0.987 | S. cerevisiae deletion strains, locus YLR418C, strain cdc73, hits give low values 0.974 | S. cerevisiae deletion strains, locus YML016C, strain PPZ1, hits give low values 0.979 | S. cerevisiae deletion strains, locus YML032C, strain rad52, hits give low values 0.968 | S. cerevisiae deletion strains, locus YML120C, strain ndi1, hits give low values 0.936 | S. cerevisiae deletion strains, locus YML124C, strain tub3, hits give low values 0.994 | S. cerevisiae deletion strains, locus YMR058W, strain fet3, hits give low values 0.983 | S. cerevisiae deletion strains, locus YMR078C, strain ctf18, hits give low values 0.978 | S. cerevisiae deletion strains, locus YMR125W, strain sto1, hits give low values 0.962 | S. cerevisiae deletion strains, locus YMR129W, hits give low values 0.988 | S. cerevisiae deletion strains, locus YMR205C, strain PFK2, hits give low values 1.01 | S. cerevisiae deletion strains, locus YMR223W, strain ubp8, hits give low values 0.997 | S. cerevisiae deletion strains, locus YMR231W, strain pep5, hits give low values 0.996 | S. cerevisiae deletion strains, locus YMR263W, strain SAP30, hits give low values 1.01 | S. cerevisiae deletion strains, locus YMR307W, strain GAS1, hits give low values 1.05 | S. cerevisiae deletion strains, locus YNL067W, strain RPL9B, hits give low values 1.03 | S. cerevisiae deletion strains, locus YNL071W, strain lat1, hits give low values 0.989 | S. cerevisiae deletion strains, locus YNL153C, strain GIM3, hits give low values 1.02 | S. cerevisiae deletion strains, locus YNL183C, strain NPR1, hits give low values 0.93 | S. cerevisiae deletion strains, locus YNL209W, strain ssb2, hits give low values 0.971 | S. cerevisiae deletion strains, locus YNL233W, strain BNI4, hits give low values 1.02 | S. cerevisiae deletion strains, locus YNL248C, strain rpa49, hits give low values 1.02 | S. cerevisiae deletion strains, locus YNL271C, strain bni1, hits give low values 0.97 | S. cerevisiae deletion strains, locus YNL298W, strain CLA4, hits give low values 0.983 | S. cerevisiae deletion strains, locus YNL307C, strain MCK1, hits give low values 0.99 | S. cerevisiae deletion strains, locus YNL322C, strain KRE1 (second series), hits give low values 0.962 | S. cerevisiae deletion strains, locus YNR049C, strain mso1, hits give low values 0.972 | S. cerevisiae deletion strains, locus YNR052C, strain pop2, hits give low values 0.989 | S. cerevisiae deletion strains, locus YOL006C, strain TOP1, hits give low values 1.15 | S. cerevisiae deletion strains, locus YOL012C, strain htz1 0.661 | S. cerevisiae deletion strains, locus YOL147C, strain pex11, hits give low values 0.988 | S. cerevisiae deletion strains, locus YOR001W, strain rrp6, hits give low values 1.04 | S. cerevisiae deletion strains, locus YOR061W, strain CKA2, hits give low values 0.967 | S. cerevisiae deletion strains, locus YOR069W, strain VPS5, hits give low values 0.967 | S. cerevisiae deletion strains, locus YOR070C, strain gyp1, hits give low values 0.999 | S. cerevisiae deletion strains, locus YOR080W, strain dia2, hits give low values 0.98 | S. cerevisiae deletion strains, locus YOR083W, strain WHI5, hits give low values 0.978 | S. cerevisiae deletion strains, locus YOR106W, strain vam3, hits give low values 0.998 | S. cerevisiae deletion strains, locus YOR136W, strain idh2, hits give low values 0.984 | S. cerevisiae deletion strains, locus YOR144C, strain elg1, hits give low values 0.988 | S. cerevisiae deletion strains, locus YOR184W, strain ser1, hits give low values 0.987 | S. cerevisiae deletion strains, locus YOR231W, strain MKK1, hits give low values 0.971 | S. cerevisiae deletion strains, locus YOR265W, strain rbl2, hits give low values 0.976 | S. cerevisiae deletion strains, locus YOR270C, strain vph1, hits give low values 0.987 | S. cerevisiae deletion strains, locus YOR290C, strain snf2, hits give low values 0.928 | S. cerevisiae deletion strains, locus YOR316C, strain cot1, hits give low values 0.97 | S. cerevisiae deletion strains, locus YPL051W, strain arl3, hits give low values 0.998 | S. cerevisiae deletion strains, locus YPL078C, strain atp4, hits give low values 0.988 | S. cerevisiae deletion strains, locus YPL106C, strain sse1, hits give low values 0.944 | S. cerevisiae deletion strains, locus YPL240C, strain hsp82, hits give low values 0.995 | S. cerevisiae deletion strains, locus YPL256C, strain CLN2, hits give low values 0.981 | S. cerevisiae deletion strains, locus YPR119W, strain clb2, hits give low values 0.982 | S. cerevisiae deletion strains, locus YPR141C, strain kar3, hits give low values 0.975 | S. cerevisiae deletion strains, locus YPR163C, strain tif3, hits give low values 0.983 | S. cerevisiae deletion strains, locus YPR167C, strain met16, hits give low values 0.991 | S. cerevisiae deletion strains, strain wtn01, hits give low values 1 | S. cerevisiae strains, strain wild type, hits give low values 0.984
